SRC3 TRFRET art = flags TR-FRET format artefacts in PPARgamma SRC-3 recruitment agonist screen. TR-FRET artefact counter-screen, PPARgamma/SRC-3 format; active compounds read high. TR-FRET ratio at 8 µM. AID 1048. 99,000 tested, 0.39% active
PPARg SRC-1 ag = promotes SRC-1 coactivator recruitment by human PPARgamma | activation, % at 8 µM | P37231 | PPARgamma-SRC-1 coactivator recruitment biochemical assay | 200,000 tested, 0.41% active | AID 631; in the data active means activation above about 19%;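 further: 0% = DMSO and 100% = reference agonist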
Target sequence (P37231 whole entry, looked up): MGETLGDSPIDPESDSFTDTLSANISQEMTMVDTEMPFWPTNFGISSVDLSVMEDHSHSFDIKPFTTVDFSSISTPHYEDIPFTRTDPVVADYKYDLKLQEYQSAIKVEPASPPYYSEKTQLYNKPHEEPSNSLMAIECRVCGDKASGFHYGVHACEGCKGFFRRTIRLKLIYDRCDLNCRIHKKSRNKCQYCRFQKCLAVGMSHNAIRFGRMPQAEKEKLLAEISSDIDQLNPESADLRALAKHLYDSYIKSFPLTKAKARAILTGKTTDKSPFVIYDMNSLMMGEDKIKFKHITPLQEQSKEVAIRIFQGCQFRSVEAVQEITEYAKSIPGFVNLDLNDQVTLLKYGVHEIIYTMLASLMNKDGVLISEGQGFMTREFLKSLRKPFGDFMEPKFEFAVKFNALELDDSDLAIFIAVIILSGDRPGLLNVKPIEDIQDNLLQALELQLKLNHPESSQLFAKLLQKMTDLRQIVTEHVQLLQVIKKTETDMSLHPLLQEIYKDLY
PPARg SRC3 recr = promotes SRC-3 coactivator recruitment by human PPARgamma. P37231. biochemical PPARgamma/SRC-3 coactivator recruitment assay. activation, % at 8 µM. 200,000 tested, 0.26% active; in the data active means activation above about 23%;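 further: 0% = DMSO and 100% = reference agonist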
SRC2 TRFRET art = counter-screen for PPARgamma SRC-2 recruitment agonists: TR-FRET artefact. 200,000 tested, 0.4% active. AID 1049. active compounds read high. TR-FRET ratio at 8 µM
PPARg SRC2 recr = promotes SRC-2 coactivator recruitment by human PPARgamma; 200,000 tested, 0.34% active; activation, % at 8 µM; PPARgamma LBD-SRC-2 recruitment, biochemical; AID 1032; in the data active means activation above about 22%;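 further: 0% = vehicle and 100% = reference agonist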
SRC1 TRFRET art = flags TR-FRET format artefacts in PPARgamma SRC-1 recruitment agonist screen. TR-FRET detection artefact counter-screen, emission ratio; active compounds read high. TR-FRET ratio at 8 µM. 99,000 tested, 0.34% active. AID 1051; in the data active means TR-FRET ratio above about 2300
Active calls of the source: *; x = not tested or not shown. Shown are actives, neighbours in structure and some others; about 0.9% of the full set was active somewhere. Unless noted, no stated cut-off is given here; in the data, active means TR-FRET ratio above about 2000; inactive means the rest.

SMILES	SRC3 TRFRET art	PPARg SRC-1 ag	PPARg SRC3 recr	SRC2 TRFRET art	PPARg SRC2 recr	SRC1 TRFRET art
Cc1ccc(S(=O)(=O)N(C)C)cc1NC(=O)COC(=O)COc1ccccc1[N+](=O)[O-]	1588	2	1	1797	5	2039
COc1cccc(CNC(=O)CCC2CCCN(C(=O)CCn3cncn3)C2)c1 (stereo not drawn)	1389	-5	3	1567	5	1792
CCC(=O)c1ccc(OC(C)C(=O)NC2(C#N)CCCCC2)cc1 (stereo not drawn)	1401	0	-3	1417	-7	1590
Cc1ccccc1C(=O)N1CCc2cc(-c3nc(NC(=O)Cc4ccc5c(c4)OCO5)sc3C)ccc21	2401*	9	9	2157*	2	2310
CCC12CN3CCN(CC(C3)/C1=N\NC(=O)c1ccc(F)cc1)C2	1632	0	-3	1435	-4	1723
CC(C)(C)NC(=O)CSc1nc(O)cc(=O)n1-c1ccccc1F	x	0	29*	1528	-2	x
Cc1ccc2nc(N3CCN(C)CC3)c(C#N)cc2c1	x	3	-2	1378	-4	x
Cc1ccc2nc(SCC(=O)N3c4ccccc4CC3C)c(C)cc2c1 (stereo not drawn)	x	-8	13	1722	7	x
CC1CC(C)(C)NC(=S)N1CCCC(=O)N1CCN(c2ccccc2F)CC1 (stereo not drawn)	1491	11	-3	1431	-6	2350*
Cc1cc2cc(CNC(=O)C3CC3)ccc2n1C	x	-4	-6	1455	-1	x
COc1ccc(CC(=O)NCc2nnc(SCC(=O)Nc3cccc(F)c3)n2C)cc1	1574	3	-2	1397	38*	1764
N#CC1=C(S)N(c2ccccc2)C(c2ccc(-c3cccc(Cl)c3)o2)NC1=O (stereo not drawn)	1991	6	4	1822	10	2388*
CCOC(=O)C(CC)Sc1nc(-c2ccc(OC)cc2)nc2c1c(=O)n(C)c(=O)n2C (stereo not drawn)	x	0	1	1753	5	x
CCN(CC)S(=O)(=O)c1ccc(O)c(C(=O)OCC(=O)Nc2ccc(OC(F)(F)F)cc2)c1	1595	4	3	1506	4	1919
Cc1ccc2nc(-c3ccc(NC(=S)NCCC(C)C)cc3)sc2c1	x	14	21	1682	41*	x
CN1c2ccsc2/C(=N/Nc2ccccc2)CS1(=O)=O	1742	0	7	2054*	13	2232
CCOC(=O)c1c(NC(=O)CSc2nc(C)cc(C)c2C#N)sc(C(C)=O)c1C	x	6	11	3647*	62*	x
O=c1c(-c2n[nH]c(=S)n2-c2ccccc2)cccn1Cc1cccc(Cl)c1	1865	16	6	1986*	12	2294
CCn1c(SCC(=O)Nc2ccc(Cl)cc2)nc2nc3c(cc2c1=O)CCCC3	1898	0	4	2837*	68*	1677
O=C(CC1C(=O)NCCN1Cc1cccc(Oc2ccccc2)c1)NCCc1ccncc1 (stereo not drawn)	1659	1	0	1683	6	1749
Cc1cccc(Nc2nnc(SCC(=O)c3ccc(Br)s3)s2)c1C	2057*	13	7	1770	16	2122
Cc1cc(C)c(C#N)c(N)n1	1419	7	6	1627	6	1801
Cc1cc2nc(-c3ccc(SCC(=O)Nc4ccc5c(c4)OCCO5)nc3)[nH]c2cc1C	x	1	1	2267*	3	x
COc1ccc(CN(CC2CCCO2)C(=O)c2cc3sccc3n2C)c(OC)c1 (stereo not drawn)	1441	-4	-3	1523	1	1815
CCOc1ccc(S(=O)(=O)c2c(C(=O)c3ccccc3)cnc3cc4c(cc23)OCCO4)cc1	2180*	7	-6	1938	-4	2111
SMILES	SRC3 TRFRET art	PPARg SRC-1 ag	PPARg SRC3 recr	SRC2 TRFRET art	PPARg SRC2 recr	SRC1 TRFRET art
CCCCNC(=O)c1ccc2c(SCC(=O)O)c3c(nc2c1)CCCC3	1511	-4	0	1528	-4	1557
Cc1ncc(CO)c(/C=N/NC(=O)c2cc3c(s2)CCCC3)c1O	1546	-4	0	1727	-2	1810
Cc1ccc(N2C(=O)C(CC(=O)Nc3cccc(F)c3)N(C3CC3)C2=O)cc1 (stereo not drawn)	1497	-2	-2	1547	-6	1796
CCNC(=O)c1ccccc1SCc1ccccc1	1473	-3	1	1479	2	1740
CCNC(=S)N=Nc1c(O)[nH]c2ccc([N+](=O)[O-])cc12	1665	8	0	1982*	11	2171
Cc1nnc2sc(-c3ccc(NC(=O)c4ccc(-c5ccc(Cl)cc5Cl)o4)cc3)nn12	x	19*	-1	1494	-9	x
COc1ccc(-c2c3c([nH]c(=S)c2C#N)CCC3)cc1	x	64*	108*	4167*	86*	x
CCOc1ccc(S(=O)(=O)Nc2ccccc2C(=O)NCc2ccco2)cc1	x	9	10	1630	5	x
COC(=O)c1ccc(COC(=O)c2ccc(SC)cc2OC)cc1	1634	7	3	1683	11	1865
CCOC(=O)c1sc(=NC(=O)c2ccc(OC)c(OC)c2)n(C)c1C	x	80*	1	1525	4	x
COc1ccccc1NC(=O)CSc1c2c(nc3ccccc13)CCC2	1720	3	0	1565	-1	1829
Clc1cccc(Oc2ncc(CN3CCOCC3)s2)c1	x	13	-1	1584	6	x
CCOC(=O)C1(CCCc2ccccc2)CCN(C(=O)CCN2CCCCC2=O)CC1	1416	6	2	1478	9	1889
O=C(Nc1nnc(C(F)(F)F)s1)c1ccc(Br)s1	2443*	18	14	2104*	21	2300
Cc1ccc(-n2c(SCC(=O)Nc3cccc(S(=O)(=O)NC4=NCCCCC4)c3)nc3ccccc3c2=O)cc1	2355*	-1	3	2048*	-1	2001
Cc1[nH]c2ccccc2c1/C=N/Nc1nncn1N	1704	4	6	1675	9	1975
CCN(CC)CCCNC(=O)c1ccc2c(SCC(=O)O)c3c(nc2c1)CCC3	1780	9	5	1661	23*	1924
CSC1=NC2(CC(c3ccccc3)Oc3cc(O)ccc32)CC(C)(C)N1 (stereo not drawn)	x	4	29*	1633	12	x
O=C(CSc1nc2ccccc2s1)Nc1cc(S(=O)(=O)N2CCOCC2)ccc1Cl	2069*	6	7	1577	12	1864
Cc1[nH]c2ccccc2c1/C=N/Nc1ccccn1	1761	15	9	2002*	10	1781
Cc1[nH]c2ccccc2c1/C=C(\C#N)C(=O)NCc1ccccc1	1618	5	2	1429	-1	1808
O=C(Nc1nc2ccccc2c(=O)[nH]1)c1ccccc1SCc1ccccc1	2104*	1	2	1370	3	1612
CCCCOC(=O)CSc1nc(N)c(C#N)c(-c2ccc(OCC)cc2)c1C#N	x	56*	-3	1558	-2	x
COc1ccc(-c2noc(Cc3ccccc3OC)n2)cc1	x	4	26*	1718	7	x
O=C(Cn1ccc(C(F)(F)F)n1)N/N=C/c1ccc(N2CCOCC2)cc1	1668	4	-4	1504	-3	1837

Screening data from PubChem BioAssay.
